In PubChem BioAssay:
Calls of active or inactive are those of the source. Unless noted, the rule behind the calls is not given here.

How the values were obtained:
[1] = tested on: XIP peptide (Xip251-270) binding; test: small-molecule binders of XIP peptide, primary screen, biochemical, small-molecule microarray, fluorescence 635/667 nm, 0.1 µg/mL protein (AID 1182); conditions: fluorescent protein binding, 635 nm, higher = more signal, called active from +8 up or from −8 down
XIP peptide (Xip251-270) = test: small-molecule binders of XIP peptide, primary screen, biochemical, small-molecule microarray, fluorescence 635/667 nm, 0.5 µg/mL protein (AID 1183); conditions: small-molecule microarray binding, fluorescence 635 nm; higher = more signal
[2] = Plasmodium falciparum growth inhibition, primary screen, strain 3D7, DAPI fluorescence, 100 nL (AID 1184);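 note: parasites grown inside human red blood cells in medium with human serum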; conditions: P. falciparum 3D7 growth, 3 d, higher = more signal
[3] = molecular target: Homeobox protein Hox-A13 (Mus musculus) (UniProt Q62424); test: inhibitors of HoxA13-DNA binding, primary screen, biochemical, fluorescence polarization, labeled oligonucleotide (AID 1185); conditions: 15 min, higher = more signal, called active from +8 up or from −8 down
[4] = inhibitors of hydroxyurea-induced Chk1 phosphorylation, primary screen, imaging, HeLa, phospho-Chk1 antibody, percent positive cells (AID 1186); conditions: hydroxyurea-induced phospho-Chk1 immunofluorescence imaging, higher = more signal
[5] = inhibitors of hydroxyurea-induced Chk1 phosphorylation, primary screen, imaging, HeLa, phospho-Chk1 nuclear intensity (AID 1187); conditions: hydroxyurea-induced phospho-Chk1 immunofluorescence imaging, higher = more signal

Homeobox protein Hox-A13 (Mus musculus), sequence (Q62424 whole entry, looked up): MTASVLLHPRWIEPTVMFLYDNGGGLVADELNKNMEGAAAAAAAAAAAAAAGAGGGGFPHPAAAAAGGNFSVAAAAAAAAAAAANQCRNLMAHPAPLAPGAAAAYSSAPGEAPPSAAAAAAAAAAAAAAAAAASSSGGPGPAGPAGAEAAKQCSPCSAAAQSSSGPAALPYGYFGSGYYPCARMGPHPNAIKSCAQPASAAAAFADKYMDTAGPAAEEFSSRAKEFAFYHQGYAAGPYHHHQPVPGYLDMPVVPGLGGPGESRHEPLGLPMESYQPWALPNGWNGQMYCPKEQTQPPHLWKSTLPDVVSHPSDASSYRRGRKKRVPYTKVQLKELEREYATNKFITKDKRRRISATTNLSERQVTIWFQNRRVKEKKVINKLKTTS

SMILES | composite z-score [1] | composite z-score (XIP peptide (Xip251-270)) | z-score [2] | z-score [3] | z-score [4] | z-score [5]
CC1CC/C=C\[C@H]2OC34C=CCN(Cc5ccccc5)C(=O)[C@H]3N(CCO)C(=O)[C@@H]4C2C(=O)O1 (stereo partly drawn) | 0.449 (inactive) | 0.108 | -1.56 | -4.51 (inactive) | -0.455 (inactive) | -0.466 (inactive)
CCOC(=O)C1=CC[C@@H](c2cccc(Br)c2)N(S(=O)(=O)c2ccc(C)cc2)[C@H]1c1ccc([N+](=O)[O-])cc1 | 0.422 (inactive) | 0.707 | -1.92 | 4.18 (inactive) | 0.476 (inactive) | 0.508 (inactive)
CC(C)=CCCC(C)=CC(O)C1C=CC2C(=O)N(c3ccccc3)C(=O)C2N1Nc1ccc([N+](=O)[O-])cc1 (stereo not drawn) | 0.174 (inactive) | 0.817 | -0.0908 | -4.57 (inactive) | 0.458 (inactive) | -0.178 (inactive)
CC(C)c1ccc(NN2C(C(O)c3cccs3)C=CC3C(=O)N(c4ccccc4)C(=O)C32)cc1 (stereo not drawn) | 0.213 (inactive) | 0.499 | -0.512 | -3.33 (inactive) | 0.847 (inactive) | 0.219 (inactive)
COc1cc2c(cc1OC)CN(C(=O)[C@@H]1[C@H]3C(=O)O[C@H](c4ccccc4)[C@H](c4ccccc4)N3[C@H](c3ccc(O)cc3)[C@@]13C(=O)Nc1ccc(C#CCNC(N)=O)cc13)CC2 | 0.503 (inactive) | -0.0161 | -0.656 | -1.67 (inactive) | 0.259 (inactive) | 0.278 (inactive)
CC(C)(C)N1CC=CC23O[C@@H]4C=CCCOC(=O)C4[C@H]2C(=O)N(CCCO)[C@@H]3C1=O (stereo partly drawn) | -0.508 (inactive) | -1.18 | -1.75 | -5.86 (inactive) | -0.0977 (inactive) | -0.102 (inactive)
OCCCC1=CC(c2cccs2)N(Cc2cccc(OC(F)(F)F)c2)CC1 (stereo not drawn) | -0.512 (inactive) | 0.754 | -0.717 | -2.9 (inactive) | 0.439 (inactive) | 0.513 (inactive)
COC(=O)[C@@]1(Cc2ccc(F)cc2)[C@@H]2[C@@H](CC(=O)[C@H]2CC(=O)C(=O)N2CCCC2)CN1C(=O)c1ccccc1 | 0.112 (inactive) | 0.663 | -1.44 | -2.66 (inactive) | 0.853 (inactive) | 1.01 (inactive)
C=CCOC(=O)[C@@H]1[C@H]2C(=O)O[C@H](c3ccccc3)[C@H](c3ccccc3)N2[C@H](c2ccc(OCCOC(=O)[C@@H]3C[C@@H]4C(=O)N[C@@H](CCCCNC(C)=O)C(=O)N4[C@@H]3c3ccc(O)cc3)cc2)[C@@]12C(=O)Nc1ccc(I)cc12 | 0.0787 (inactive) | 0.794 | -1.61 | -0.385 (inactive) | 0.552 (inactive) | 0.882 (inactive)
COCCOC(=O)N1C(=O)[C@@]2(c3cc(C#CCCO)ccc31)[C@H](C(=O)NC[C@H](O)c1ccccc1)[C@H]1C(=O)O[C@H](c3ccccc3)[C@H](c3ccccc3)N1[C@@H]2c1ccccc1OCCO | 0.355 (inactive) | 0.564 | -0.89 | -2.38 (inactive) | 0.308 (inactive) | 0.431 (inactive)
CN1C(=O)C2C=CC(C(O)c3ccc(F)cc3)N(N3CCCCC3)C2C1=O (stereo not drawn) | 0.612 (inactive) | -0.635 | -0.0184 | -7.46 (inactive) | 0.64 (inactive) | -0.206 (inactive)
CCCCC=C[C@@H](NC(=O)CCc1ccccc1)c1ccccc1 | 0.286 (inactive) | 0.518 | -0.425 | -0.0682 (inactive) | -0.522 (inactive) | -0.805 (inactive)
O=C1c2ccccc2C(=O)C2CC([C@H]3Oc4ccccc4S(=O)(=O)N4CCC[C@@H]34)=CCC12 (stereo partly drawn) | -0.26 (inactive) | -0.267 | -1.24 | -1.77 (inactive) | -0.278 (inactive) | -0.063 (inactive)
CC(C)(C)OC(=O)CC[C@]1(C(=O)O)COC(c2ccc(OCCCO)cc2)=N1 | 3.69 (inactive) | 0.532 | 1.22 | -1.32 (inactive) | -0.325 (inactive) | -0.122 (inactive)
COCCCNC(=O)[C@@]1(Cc2ccccc2CN=[N+]=[N-])N=C(c2ccc(OCCCO)cc2)O[C@H]1c1ccccc1N=[N+]=[N-] | 0.167 (inactive) | 0.668 | -2.22 | -2.62 (inactive) | -0.498 (inactive) | -0.475 (inactive)
COC(=O)[C@@]1(Cc2ccc(F)cc2)[C@H]2c3cc(C(=O)N4CCCC4)n(Cc4ccccc4)c3C[C@H]2CN1C(=O)c1ccccc1 | 0.0584 (inactive) | 0.703 | -0.443 | -3.98 (inactive) | -0.0167 (inactive) | 0.0304 (inactive)
CN(C)C(=O)[C@@]1(CCS(=O)(=O)c2ccccc2)N=C(c2ccc(OCCCO)cc2)O[C@H]1c1ccccc1CN=[N+]=[N-] | 1.41 (inactive) | 0.653 | -2.48 | -5.32 (inactive) | -0.359 (inactive) | -0.243 (inactive)

SMILES | composite z-score [1] | composite z-score (XIP peptide (Xip251-270)) | z-score [2] | z-score [3] | z-score [4] | z-score [5]
CCOC(=O)C[C@H]1[C@H](OC(=O)Cc2ccc3c(c2)OCO3)[C@@H](NC(=O)c2ccccc2)c2cc(OCCCO)ccc2N1C(=O)c1ccc2ccccc2n1 | -0.263 (inactive) | -0.101 | 0.93 | -3.68 (inactive) | -0.467 (inactive) | -0.259 (inactive)
O=C1C2C=CC(C(O)c3ccccn3)N(Nc3ccccc3)C2C(=O)N1c1ccccc1 (stereo not drawn) | 0.099 (inactive) | 0.116 | -0.244 | -1.65 (inactive) | -0.849 (inactive) | -0.791 (inactive)
COc1cc(C(O)C2C=CC3C(=O)N(C)C(=O)C3N2NC(=O)OC(C)(C)C)cc(OC)c1OC (stereo not drawn) | 1.56 (inactive) | 0.157 | -0.361 | -1.27 (inactive) | 0.873 (inactive) | 0.571 (inactive)
CCOC(=O)C1=CCC(c2cccc(Cl)c2)O1 (stereo not drawn) | 1.62 (inactive) | 0.183 | -1.25 | -0.834 (inactive) | 0.296 (inactive) | -0.0984 (inactive)
CCCN1C(=O)[C@@]2(Cc3ccccc3)N=C(c3ccc(OCCCO)cc3)O[C@H]2c2ccccc21 | 1.19 (inactive) | 0.808 | -2.38 | -4.39 (inactive) | 0.276 (inactive) | 0.555 (inactive)
C=CC[C@]1(C(=O)N(C)C)N=C(c2ccc(OCCCO)cc2)O[C@H]1c1ccccc1 | 0.39 (inactive) | 0.643 | -2.08 | -4.25 (inactive) | -0.271 (inactive) | 0.109 (inactive)
CCCc1cc2c(n1Cc1ccc(OC)cc1)C(C)C1CN(C(=O)c3ccccc3)C(C)(C(=O)OC)C21 (stereo not drawn) | -0.0607 (inactive) | 0.174 | -1.42 | -3.45 (inactive) | 0.5 (inactive) | 0.396 (inactive)
COc1cc2c(cc1OC)CN(C(=O)[C@@H]1[C@H]3C(=O)O[C@H](c4ccccc4)[C@H](c4ccccc4)N3[C@H](c3ccc(OCCO)cc3)[C@@]13C(=O)Nc1ccc(C#CCCO)cc13)CC2 | 1.17 (inactive) | 0.75 | -2.12 | 3.49 (inactive) | 0.0699 (inactive) | 0.595 (inactive)
CCOC(=O)C1=CC[C@@H](c2ccc(N(CC)CC)cc2)N(S(=O)(=O)c2ccc(C)cc2)[C@H]1c1ccc([N+](=O)[O-])cc1 | 0.326 (inactive) | 0.357 | -2.1 | -1.99 (inactive) | 0.0638 (inactive) | -0.244 (inactive)
COC(=O)[C@@]1(Cc2ccc(OC)cc2)[C@H]2c3cc(C(=O)N4CCCC4)n(Cc4ccc(C)o4)c3C[C@H]2CN1C(=O)c1ccccc1 | 0.0373 (inactive) | 0.283 | -1.77 | -5.91 (inactive) | -0.683 (inactive) | -1.38 (inactive)
[N-]=[N+]=Nc1ccccc1C[C@]1(C(=O)NCCN2CCOCC2)N=C(c2ccc(OCCCO)cc2)O[C@H]1c1ccccc1N=[N+]=[N-] | 1.24 (inactive) | 0.682 | -2.21 | -3.22 (inactive) | -1.3 (inactive) | -2.17 (inactive)
C[C@]12C(=O)N(CCCCCO)[C@@H]3C(=O)N(c4ccc(Cl)cc4)CC=CC31O[C@@H]1/C=C\CCCOC(=O)C12 (stereo partly drawn) | 0.951 (inactive) | 0.0211 | 1.77 | -4.29 (inactive) | 0.0276 (inactive) | 0.596 (inactive)
COCCOC(=O)N1C(=O)[C@@]2(c3cc(C#CCNC(N)=O)ccc31)[C@H](C(=O)N1CCCCCCC1)[C@H]1C(=O)O[C@H](c3ccccc3)[C@H](c3ccccc3)N1[C@@H]2c1ccc(OCCO)cc1 | 0.0447 (inactive) | 0.28 | -1.77 | -15.8 (active) | -0.0977 (inactive) | -0.64 (inactive)
Cc1ccccc1C(O)C1C=CC2C(=O)N(Cc3ccccc3)C(=O)C2N1n1cnnc1 (stereo not drawn) | 0.598 (inactive) | 0.58 | -0.318 | -3.23 (inactive) | 0.135 (inactive) | -0.544 (inactive)
COC(=O)[C@@]1(Cc2ccc(OC)cc2)[C@H]2c3cc(C(=O)N4CCCC4)n(CCc4ccc(O)c(OC)c4)c3C[C@H]2CN1C(=O)c1ccccc1 | 0.739 (inactive) | -0.506 | -0.37 | -4.35 (inactive) | 0.219 (inactive) | 0.0055 (inactive)
CN(C)CCCC[C@@H]1NC(=O)[C@H]2C[C@@H](C(=O)NCCCCCCNC(=O)CS)[C@@H](c3ccc(O)cc3)N2C1=O | 1.44 (inactive) | 0.868 | 0.323 | -2.87 (inactive) | -0.346 (inactive) | 0.128 (inactive)
